# Screening results (PubChem)
# Compounds with a hit are over-represented: about 8.3% of the library has one in this group of screens.
# MARV entry inh: blocks Marburg virus binding to or entry into cells; Marburg virus pseudotyped entry inhibition, cell reporter; 300,000 tested, 1.8% active; Potency, µM (doses to about 37.8 µM), for the others: at the highest dose activity change, negative = inhibition, hits mostly inhibitors; AID 540276; calls by dose curve; tested in HEK293 cells; also: potency is read from the fitted curve at half-maximal effect
# FBPA Giardia inh: Giardia lamblia aldolase inhibition. purified Giardia FBPA. Potency, µM (highest dose often 59.6 µM), for inactives: at the highest dose activity, negative = inhibition, usual class: inhibitors. 290,000 tested, 0.71% active; also: potency is read from the fitted curve at half-maximal effect; nearly all actives have a fitted effect of over 55% in size
# Target sequence (A8B2U2 whole entry, looked up): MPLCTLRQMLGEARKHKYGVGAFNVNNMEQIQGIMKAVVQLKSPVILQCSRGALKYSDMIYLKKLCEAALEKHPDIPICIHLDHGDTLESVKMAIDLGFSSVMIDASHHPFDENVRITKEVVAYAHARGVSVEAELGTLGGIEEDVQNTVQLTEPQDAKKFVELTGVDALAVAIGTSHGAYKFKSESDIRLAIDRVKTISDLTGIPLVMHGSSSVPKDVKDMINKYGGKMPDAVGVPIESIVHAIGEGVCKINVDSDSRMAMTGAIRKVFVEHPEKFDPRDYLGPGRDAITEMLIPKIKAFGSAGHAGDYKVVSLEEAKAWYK
#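 40 nM FBPA preincubated 10 min at RT with compound (up to 57.5 uM final), then substrate plus GAPDH/TPI/NAD/arsenate coupling and diaphorase/resazurin added. Fluorescence read after 20 min at RT, 525/598 nm.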
# Lassa entry inh: blocks Lassa virus binding to or entry into cells; Lassa virus pseudotype entry inhibition, cell reporter; Potency, µM (series often up to 37.9 µM), inactives show top-dose activity change, negative = inhibition, hits mostly inhibitors; 300,000 tested, 1.2% active; AID 540256; calls by dose curve; tested in HEK293 cells; also: potency is read from the fitted curve at half-maximal effect; nearly all actives have a fitted effect of over 50% in size
# FMDV inh: antivirals against foot and mouth disease virus; AID 1159524; 410,000 tested, 1.2% active; Potency, µM (highest dose often 57.9 µM), for the others: at the top dose activity change, negative = inhibition, actives largely listed as inhibitors; FMDV antiviral cell-based qHTS; calls by dose curve; tested in HEK293T cells; also: read-out not given here; potency is read from the fitted curve at half-maximal effect; nearly all actives have a fitted effect of over 45% in size
# HCV inhibitor: HCV inhibition; Huh7.5.1 HCVcc-Cre infection, luciferase reporter, 44 h; Potency, µM (doses to about 41.8 µM), inactives show at the highest dose activity change, negative = inhibition, hits mostly inhibitors; 340,000 tested, 3.4% active; AID 651820; also: potency is read from the fitted curve at half-maximal effect
#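 Reporter virus HCVcc-Cre (~0.5 moi) infects cells exposed to compound; seeding density 1,000 cells/well with 4 h settling beforehand. Luminescence, 15 sec read, taken 44 h post-infection following a 15 min RT substrate incubation.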
# HCMV antiviral: inhibitors of human cytomegalovirus. 410,000 tested, 4.5% active. activity change, negative = inhibition, % at 57.5 µM. HFF cells, HCMV-luciferase reporter, 72 h; stronger effect = lower value; in the data active = activity change below about -60%; inconclusive = no clear call, values can overlap the other calls; inactive = above about -39%
#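 Compounds were evaluated in HFFs infected with an HCMV luciferase reporter virus (MOI 1 PFU/cell). Luciferase in lysates collected 72 h post infection served as the replication measure.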
# The depositor's hits bear a star; ? = inconclusive; · = not tested or not shown; [ ] = dose if it differs, or a comment. Unless noted, calls follow the shape of the dose curve; as a rule, active = well fitted curve in the direction sought with a large enough effect; inconclusive = small, poorly fitted or top-dose-only effect, or another doubt; inactive = no such curve, though single readings can be large; an effect the other way counts as inactive or inconclusive. % is scaled to controls: 0 for no effect and ±100 for the full control effect.
SMILES,MARV entry inh,FBPA Giardia inh,Lassa entry inh,FMDV inh,HCV inhibitor,HCMV antiviral
CCOC(=O)CCN1C(=O)[C@@H]2[C@H]3[C@H](O)[C@H](O)CC(=NO[C@@H]4O[C@H](COC(C)=O)[C@@H](OC(C)=O)[C@H](OC(C)=O)[C@@H]4OC(C)=O)[C@H]3CC[C@H]2C1=O,-6%[14.2 µM],·,·,·,·,·
COc1cc(S(=O)(=O)NCCCN2CCOCC2)ccc1Cl,7%,8%,2%,·,5%,-38
CCN(c1cccc(C(F)(F)F)c1)S(=O)(=O)c1ccc2c(c1)CCN2C(=O)C1CC1,?,1%,?,14µM*,?,-82*
COc1cc(CN2CCOc3ccc(C(O)c4cccnc4)cc3C2)cc(OC)c1 (centres undefined),·,·,·,-11%,·,·
CCOc1ccc(/C=N/NC(=O)c2[nH]ncc2Br)c(O)c1,6.5µM*,12%,1.8µM*,-39%,22µM*,-101*
Cn1c(=O)n(C)c2cc(NC(=O)CCl)ccc21,?,4%,18µM*,?,?,-104*
N#Cc1ccccc1NC(=O)c1ccccc1OCC(=O)Nc1ccc2c(c1)oc1ccccc12,?,·,6%,·,-17%,21
CCOc1cc(/C=C2\SC(=N)N(c3nccs3)C2=O)ccc1OCCN1CCOCC1,?,?,?,?,-11%,-70*
CCc1ccccc1NC(=O)Cn1nnc(C(=O)Nc2ccc(OC)c(OC)c2)c1N,·,·,?,8%,·,-28
CCOC(=O)c1cnc2ccc(OC)cc2c1NCc1ccccc1,?,-21%,25%,-7%,?,-16
O=c1cc(-c2ccccc2)[nH]c2ccccc12,?,4%,-6%,-12%,-26%,-76*
Cn1cnc([N+](=O)[O-])c1S(=O)(=O)Oc1cccc2ccccc12,?,·,?,22µM*,?,-3
Cc1ccc(NC(=O)c2cccs2)cc1,-5%,-6%,-2%,·,-4%,95
CC(=O)c1cnc2nc(SCc3ccc(Cl)cc3)nn2c1C,-13%,4%,-12%,14%,?,4
CCCc1ccc(OC(C)C(=O)Nc2sc3c(c2C(=O)OC)CCCCC3)cc1 (centres undefined),-3%[46.1 µM],·,-17%[46.1 µM],-15%,·,-31
CC(C)(C)C1CCc2c(sc(NC(=O)c3ccc(Cl)cc3)c2C(=O)NCc2ccco2)C1 (centres undefined),13%[46.1 µM],·,-16%[46.1 µM],-19%,·,2
Cn1c(=O)c2c(SCc3cccnc3)nc(CC(C)(C)C)nc2n(C)c1=O,·,5%,·,-50%,-16%,-36
CCCNC(=O)Cn1nc(-c2ccc(OC)cc2)c2cnc3ccc(F)cc3c21,·,·,?,43%,·,50
O=C(c1ccc(-c2ccc([N+](=O)[O-])cc2)o1)N1CCCCC1,3%,-2%,-27%,42%,-6%,17
O=C(c1cc2ccc3cccnc3c2[nH]1)N1CCN(c2ccc(Cl)cc2)CC1,·,·,16%[46.1 µM],-23%,·,6
CN1C2CCC1CC(OC(c1ccc(F)cc1)c1ccc(F)cc1)C2 (centres undefined),·,·,·,-11%,·,·
CCn1cnc2cc(NCc3nc4ccccc4n3Cc3ccccc3)ccc21,?,-22%,10µM*,-25%,-1%,-34
CCN(Cc1ccccc1)C(=O)Cn1c(=O)n(-c2ccc(F)c(Cl)c2)c(=O)c2sc3ccccc3c21,-7%[46.1 µM],·,4%[46.1 µM],-17%,·,-16
COc1ccc(CCNC(=O)C(=O)NCC2OCCN2S(=O)(=O)c2ccc(Cl)cc2)cc1OC (centres undefined),·,1%,·,?,8.9µM*,-33
O=C(CN1C(=O)C2(SCC(=O)N2c2ccc(F)c(F)c2)c2ccccc21)Nc1cccc(Cl)c1 (centres undefined),·,·,-27%[46.1 µM],?,·,-93*
O=C(Nc1ccc(-c2nc3cccnc3s2)cc1)c1cccnc1Cl,?,4%,3.5µM*,3%,6.3µM*,87
CCCC(=O)Nc1nc2ccc(NC(=O)c3ccc(Br)o3)cc2s1,?,-6%,-22%,-1%,7.9µM*,20
Cc1ccc(C)c(N(C)S(=O)(=O)c2ccc3[nH]cc(C(=O)NC4CCCC4)c(=O)c3c2)c1,·,·,-6%[46.1 µM],-13%,·,-75*
O=C(Nc1ccc(F)cc1)c1cccc(N2CCCS2(=O)=O)c1,·,·,?,12%,·,2
